The target in assay [1] is Lysosomal acid glucosylceramidase (Homo sapiens) (UniProt P04062). Nature of the assay: Glucocerebrosidase-p2 (AID 348; in the data active = potency below about 10 µM; also: potency is read from the fitted curve at half-maximal effect). Particulars: purified GBA, blue fluorogenic substrate, 40 min. Summed up:
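Compounds titrated from 0.6 nM upwards against 0.2 nM enzyme in pH 5.9 citric acid/KH2PO4, taurocholate, tween-20; blue fluorogenic substrate 80 uM, 40 min room temperature, stopped and read Ex 365/Em 440 for AC50.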

The target of assay [2] is Cytochrome P450 3A4 (Homo sapiens) (UniProt P08684). As to the kind of experiment: qHTS Assay for Activators of Cytochrome P450 3A4 (AID 885). Also: nearly all actives have a fitted effect of over 65% in size. Particulars: recombinant CYP3A4, Luciferin-PPXE luminescence, 60 min; series mostly up to 57.1 µM. An outline of the steps: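 Signal was normalized against complete inhibition by 57 uM ketoconazole. The reaction used 20nM CYP3A4 with 25uM Luciferin-PPXE, 10-min compound preincubation and a 60-min NADPH-supported step at RT.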
Cytochrome P450 3A4 (Homo sapiens), sequence (P08684 whole entry, looked up): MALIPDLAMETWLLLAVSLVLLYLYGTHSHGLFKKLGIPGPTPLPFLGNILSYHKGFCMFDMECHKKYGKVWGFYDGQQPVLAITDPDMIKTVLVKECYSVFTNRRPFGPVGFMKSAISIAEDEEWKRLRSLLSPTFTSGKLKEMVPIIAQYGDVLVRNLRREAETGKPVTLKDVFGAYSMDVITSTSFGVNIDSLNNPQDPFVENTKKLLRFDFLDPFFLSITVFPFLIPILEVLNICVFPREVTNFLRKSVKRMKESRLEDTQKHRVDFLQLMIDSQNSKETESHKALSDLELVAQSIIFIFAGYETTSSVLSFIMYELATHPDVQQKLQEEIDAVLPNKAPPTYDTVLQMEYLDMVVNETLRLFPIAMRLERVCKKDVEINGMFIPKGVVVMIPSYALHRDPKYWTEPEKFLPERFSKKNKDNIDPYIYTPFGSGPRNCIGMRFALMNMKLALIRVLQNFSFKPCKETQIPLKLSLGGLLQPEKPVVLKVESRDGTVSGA
A general note: Quantitative high-throughput screening tests each substance at several concentrations.

The target in assay [3] is Cytochrome P450 2D6 (Homo sapiens) (UniProt P10635). Nature of the assay: qHTS Assay for Inhibitors and Substrates of Cytochrome P450 2D6 (AID 891). Also: nearly all actives have a fitted effect of over 60% in size. Also: potency is read from the fitted curve at half-maximal effect. Conditions: recombinant CYP2D6, luciferin-ME EGE luminescence; series mostly up to 57.1 µM. An outline of the steps:
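Human CYP2D6 (5 nM) with 30 uM Luciferin-ME EGE (at Km) in 100 mM KPO4, compound preincubated 10 min, then NADPH regeneration system for 60 min at room temperature. Luciferin read by luminescence; normalized to 1.43 uM quinidine.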

Assay [4] is described as follows: qHTS Assay for Identification of Small Molecule Agonists for Hypoxia Response Element Signaling Pathway (AID 914; active = well fitted activation curve with a large enough effect in the signal ratio, with a control signal flat, not every such curve was filed as active; the % refers to the signal ratio; also: % of control where 0% means no effect). Conditions: ME-180 HRE-bla reporter, beta-lactamase ratio, CoCl2, 17 h; activation: stronger effect = higher value. An outline of the steps:
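HRE-bla ME-180 cells, overnight plating in Opti-MEM with 0.5% dialyzed FBS; cpd titration + EC50 CoCl2, 17 h, 37 degrees Celsius; CCF4 2.5 h RT; 460/530 nm ratio; AC50.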

In assay [5] the target is Cytochrome P450 2C19 (Homo sapiens) (UniProt P33261). As to the kind of experiment: qHTS Assay for Inhibitors and Substrates of Cytochrome P450 2C19 (AID 899). Also: nearly all actives have a fitted effect of over 60% in size. Also: potency is read from the fitted curve at half-maximal effect. Conditions: recombinant CYP2C19, luciferin-H EGE luminescence; series mostly up to 57.1 µM. An outline of the steps:
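Luminescent read-out of luciferin formed from Luciferin-H EGE (10uM, equal to KM). Enzyme 5nM in 50mM KPO4; compound added, 10 min at 37C, then NADPH regenerating system for 60 min at 37C. Full inhibition defined by 57uM ketoconazole.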

A short description of assay [6]: qHTS Assay for Identification of Small Molecule Agonists for Thrombopoietin (TPO) Signaling Pathway (AID 917). Also: % is scaled to controls: 0 for no effect and ±100 for the full control effect. Particulars: TPO signaling pathway reporter cells, agonist qHTS, stimulated with TPO at its EC50; series mostly up to 38.5 µM. Summed up: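 Luminescence from a Glycoprotein IIb promoter–driven luciferase reporter served as read-out in murine Ba/F3 cells carrying the human TPO receptor. Cells, deprived of IL-3 overnight, received compounds with 26 pM TPO and were incubated 24 hrs at 37 C.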

For assay [7], the target named is Muscarinic acetylcholine receptor M1 (Rattus norvegicus) (UniProt P08482). Nature of the assay: qHTS Assay for Antagonists of Acetylcholine Muscarinic M1 Receptor: Measurement of IP-One Response (AID 944). Also: nearly all actives have a fitted effect of over 75% in size. Conditions: CHO-M1 cells, IP-One HTRF, antagonist mode; series mostly up to 46.1 µM. An outline of the steps: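 CHO cells stably expressing rat M1, pretreated 10 min with compound, then stimulated 30 min with carbachol at EC80 (200 nM) in LiCl-containing buffer pH 7.4; IP1 accumulation read by HTRF competition (665/620 nm).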
Muscarinic acetylcholine receptor M1 (Rattus norvegicus), sequence (P08482 whole entry, looked up): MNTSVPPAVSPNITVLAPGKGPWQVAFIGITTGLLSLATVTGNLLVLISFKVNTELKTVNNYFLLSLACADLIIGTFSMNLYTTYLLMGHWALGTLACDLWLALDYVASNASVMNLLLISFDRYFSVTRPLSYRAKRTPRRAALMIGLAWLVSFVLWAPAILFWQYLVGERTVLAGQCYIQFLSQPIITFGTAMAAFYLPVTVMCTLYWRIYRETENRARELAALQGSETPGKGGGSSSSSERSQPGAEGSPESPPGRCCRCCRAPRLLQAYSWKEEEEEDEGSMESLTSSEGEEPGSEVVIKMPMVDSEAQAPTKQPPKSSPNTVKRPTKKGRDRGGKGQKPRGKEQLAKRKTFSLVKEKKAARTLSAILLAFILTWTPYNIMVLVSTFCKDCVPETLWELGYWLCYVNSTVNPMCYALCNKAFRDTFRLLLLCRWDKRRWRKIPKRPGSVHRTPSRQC

Assay [8] is described as follows: qHTS Assay for Identification of Small Molecule Antagonists for NFkB Signaling Pathway (AID 895; active = well fitted inhibition curve with a large enough effect in the signal ratio, with a control signal flat, not every such curve was filed as active; the % refers to the signal ratio; also: potency is read from the fitted curve at half-maximal effect). Conditions: NFkB beta-lactamase reporter cells, FRET ratio 460/530, stimulated with 10 pM TNF alpha; series mostly up to 38.3 µM. Summed up: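 ME-180 NFkB-bla cells (beta-lactamase under NFkB response element), plated overnight, treated with compound then 10 pM TNF alpha (about EC50) for 5 hrs at 37 C. LiveBLAzer FRET read at 460/530 nm emission, 405 nm excitation.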

In assay [9] the target is Muscarinic acetylcholine receptor M1 (Rattus norvegicus) (UniProt P08482). As to the kind of experiment: qHTS Assay for Antagonists of Acetylcholine Muscarinic M1 Receptor: Kinetic Measurement of Intracellular Calcium Response (AID 943). Also: nearly all actives have a fitted effect of over 75% in size. Also: potency is read from the fitted curve at half-maximal effect. Conditions: M1-expressing cells, kinetic intracellular calcium fluorescence; series mostly up to 35.3 µM. Summed up:
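CHO cells expressing rat M1 receptor, Fluo-4 loaded, preincubated 10 min with compound, then stimulated with EC80 carbachol (100 nM final). Kinetic calcium fluorescence over 4 min; response taken as peak over basal signal.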

The target of assay [10] is Cytochrome P450 2C9 (Homo sapiens) (UniProt P11712). As to the kind of experiment: qHTS Assay for Inhibitors and Substrates of Cytochrome P450 2C9 (AID 883). Also: % is scaled to controls: 0 for no effect and ±100 for the full control effect; nearly all actives have a fitted effect of over 60% in size. Particulars: recombinant CYP2C9, luciferin-H luminescence, 60 min; series mostly up to 57.1 µM. Summed up:
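10nM CYP2C9 + 100uM Luciferin-H (=KM), 25mM KPO4; cpd 10 min 37C; NADPH regen, 60 min 37C; stop/detect with P450 Glo-Buffer 20 min; luminescence. Norm. to 57uM sulphaphenazole as full inhibition.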

Assay [11] concerns the target Pyruvate kinase (Leishmania mexicana) (UniProt Q27686). Nature of the assay: qHTS Validation Assay for Activators of Leishmania Mexicana Pyruvate Kinase (AID 959). Particulars: purified L. mexicana pyruvate kinase, enzyme activity. Summed up:
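Luminescent ATP detection (PKLight) after a 1 h room-temperature reaction of 0.2 nM LmPYK E451W mutant with 0.5 mM PEP and 0.1 mM ADP at pH 7.2. Activity is normalized to DMSO-only control wells.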

Assay [12] in a line: Confirmation and Secondary Assay for Modulators of Hemoglobin Beta Chain Splicing at IVS2 705 locus (AID 930).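 Also: HeLa cells stably expressing the EGFP-705 splicing reporter; GFP fluorescence per well restored by corrected splicing of the IVS2-705 intron in EGFP; % of control where 0% means no effect.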 Conditions: HeLa EGFP-705 splicing reporter, GFP fluorescence, 48 h; series mostly up to 38.3 µM. An outline of the steps:
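Read-out: total peak GFP fluorescence per well (488 nm excitation, 500-520 nm emission) by laser-scanning cytometry. Cells: HeLa EGFP-705 splicing reporter, 2 days compound exposure in Optimem/2% FCS.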

Assay [13] deals with Cytochrome P450 3A4 (Homo sapiens) (UniProt P08684). As to the kind of experiment: qHTS Assay for Inhibitors and Substrates of Cytochrome P450 3A4 (AID 884). Also: % is scaled to controls: 0 for no effect and ±100 for the full control effect; nearly all actives have a fitted effect of over 50% in size. Conditions: recombinant CYP3A4, Luciferin-PPXE luminescence; series mostly up to 57.1 µM. Summed up:
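20 nM human CYP3A4 with 25 uM Luciferin-PPXE (at KM) in 200 mM KPO4, preincubated 10 min with compound; NADPH regeneration started a 60 min RT reaction. Luciferin detected by luminescence, normalized to 57 uM ketoconazole as full inhibition.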

Each structure is given as a SMILES string. Values joined by “and” are separate entries in the source; they are usually repeats but may differ in a detail not shown here. Identical values can stand only once. Values without a mark were called inactive. Records with an inconclusive call do not appear. Active and inactive are the calls of the source. Unless noted, calls follow the shape of the dose curve; as a rule, active = well fitted curve in the direction sought with a large enough effect; inconclusive = small, poorly fitted or top-dose-only effect, or another doubt; inactive = no such curve, though single readings can be large; an effect the other way counts as inactive or inconclusive.

Cytochrome P450 2C19 (Homo sapiens), sequence (P33261 whole entry, looked up): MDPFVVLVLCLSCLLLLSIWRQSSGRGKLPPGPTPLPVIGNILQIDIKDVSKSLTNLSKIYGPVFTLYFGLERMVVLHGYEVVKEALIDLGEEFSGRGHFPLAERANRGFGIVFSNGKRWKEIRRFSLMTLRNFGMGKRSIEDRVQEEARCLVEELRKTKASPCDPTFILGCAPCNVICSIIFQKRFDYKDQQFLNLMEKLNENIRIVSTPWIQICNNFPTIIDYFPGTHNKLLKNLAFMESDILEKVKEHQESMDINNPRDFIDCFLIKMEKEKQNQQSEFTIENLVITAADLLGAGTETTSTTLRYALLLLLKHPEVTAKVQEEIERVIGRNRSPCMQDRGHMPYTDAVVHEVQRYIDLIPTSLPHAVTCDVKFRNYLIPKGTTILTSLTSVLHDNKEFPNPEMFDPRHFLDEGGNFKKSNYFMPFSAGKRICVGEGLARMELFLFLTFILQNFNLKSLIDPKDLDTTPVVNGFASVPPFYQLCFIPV
Cytochrome P450 2C9 (Homo sapiens), sequence (P11712 whole entry, looked up): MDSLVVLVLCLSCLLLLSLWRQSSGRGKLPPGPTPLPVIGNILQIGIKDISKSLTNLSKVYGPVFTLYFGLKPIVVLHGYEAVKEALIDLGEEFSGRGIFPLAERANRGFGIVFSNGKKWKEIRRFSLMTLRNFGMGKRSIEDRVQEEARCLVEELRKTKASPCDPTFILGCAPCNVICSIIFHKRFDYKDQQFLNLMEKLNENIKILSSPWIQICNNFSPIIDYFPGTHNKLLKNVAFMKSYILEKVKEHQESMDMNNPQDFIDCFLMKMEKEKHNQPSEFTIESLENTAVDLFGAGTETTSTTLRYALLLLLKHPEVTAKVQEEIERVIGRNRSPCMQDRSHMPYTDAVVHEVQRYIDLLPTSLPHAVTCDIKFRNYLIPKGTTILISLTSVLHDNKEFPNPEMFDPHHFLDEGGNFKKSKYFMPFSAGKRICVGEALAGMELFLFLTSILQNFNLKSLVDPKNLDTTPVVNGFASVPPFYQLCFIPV
Cytochrome P450 2D6 (Homo sapiens), sequence (P10635 whole entry, looked up): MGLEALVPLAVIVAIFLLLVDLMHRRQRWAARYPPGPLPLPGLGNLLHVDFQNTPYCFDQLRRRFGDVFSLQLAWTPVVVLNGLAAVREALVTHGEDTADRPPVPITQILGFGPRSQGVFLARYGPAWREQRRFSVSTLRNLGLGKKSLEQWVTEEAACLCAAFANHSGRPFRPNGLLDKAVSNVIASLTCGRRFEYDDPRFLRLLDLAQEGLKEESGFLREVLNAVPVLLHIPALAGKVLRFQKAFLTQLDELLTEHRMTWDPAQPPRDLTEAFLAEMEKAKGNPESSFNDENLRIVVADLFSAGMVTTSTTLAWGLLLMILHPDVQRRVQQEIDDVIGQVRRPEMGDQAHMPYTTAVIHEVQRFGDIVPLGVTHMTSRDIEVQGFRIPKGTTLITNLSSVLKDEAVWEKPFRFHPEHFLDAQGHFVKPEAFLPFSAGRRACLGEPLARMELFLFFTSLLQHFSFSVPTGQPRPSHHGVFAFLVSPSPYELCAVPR
Lysosomal acid glucosylceramidase (Homo sapiens), sequence (P04062 whole entry, looked up): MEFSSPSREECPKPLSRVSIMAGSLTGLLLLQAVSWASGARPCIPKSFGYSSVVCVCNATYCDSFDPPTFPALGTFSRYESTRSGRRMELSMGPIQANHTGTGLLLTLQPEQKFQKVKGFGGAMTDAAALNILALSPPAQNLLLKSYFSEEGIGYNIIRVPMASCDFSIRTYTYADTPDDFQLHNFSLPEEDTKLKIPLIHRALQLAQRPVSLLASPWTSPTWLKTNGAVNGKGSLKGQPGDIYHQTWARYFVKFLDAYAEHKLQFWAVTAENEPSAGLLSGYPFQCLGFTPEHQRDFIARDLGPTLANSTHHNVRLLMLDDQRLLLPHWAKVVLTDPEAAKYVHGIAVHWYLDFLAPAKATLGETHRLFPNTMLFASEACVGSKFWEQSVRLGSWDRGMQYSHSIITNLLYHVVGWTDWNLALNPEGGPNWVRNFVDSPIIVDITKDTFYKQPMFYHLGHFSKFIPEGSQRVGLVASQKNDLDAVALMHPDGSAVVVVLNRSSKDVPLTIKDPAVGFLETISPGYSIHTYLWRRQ
Pyruvate kinase (Leishmania mexicana), sequence (Q27686 2-499 E452W): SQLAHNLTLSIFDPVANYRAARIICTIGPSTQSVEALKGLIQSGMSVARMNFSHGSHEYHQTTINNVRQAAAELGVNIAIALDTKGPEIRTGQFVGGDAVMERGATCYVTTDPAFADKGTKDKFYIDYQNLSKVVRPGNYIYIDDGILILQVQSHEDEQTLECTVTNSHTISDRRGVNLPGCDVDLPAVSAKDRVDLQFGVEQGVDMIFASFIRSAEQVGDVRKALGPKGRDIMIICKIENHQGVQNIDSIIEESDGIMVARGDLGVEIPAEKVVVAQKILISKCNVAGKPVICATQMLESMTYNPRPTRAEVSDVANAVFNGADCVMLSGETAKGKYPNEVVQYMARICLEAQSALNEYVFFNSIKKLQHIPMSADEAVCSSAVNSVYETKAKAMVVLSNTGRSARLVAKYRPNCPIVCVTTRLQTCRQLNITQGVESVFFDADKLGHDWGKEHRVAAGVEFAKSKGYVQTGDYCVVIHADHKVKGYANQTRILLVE

As to `COc1ccccc1CN1CC[C@@]2(CCCN(C(=O)c3ccco3)C2)C1`, the figures for the Potency in assay [1] and in assay [3] were more than 11.4 µM and 501 nM (active), respectively. The Potency entry in assay [2] is “inactive”. In addition, the activation in assay [4] was 6.4%.
For the compound `CC[C@@]12CCCN3CCc4c(n(c5ccccc45)C(=O)C1)[C@H]32`, the Potency in assay [1] was more than 11.4 µM; in assay [3] it was 20 nM (active) and 63.1 nM (active) and 251 nM (active); in assay [5], 7.94 µM (active). For the same compound, the Potency entry in assay [2] was “inactive”.
Regarding `CO[C@]1(NC(=O)CSCC#N)C(=O)N2C(C(=O)O)=C(CSc3nnnn3C)CS[C@H]21`, the call in [6] was inactive.
As to `C[C@@H]1COc2c(N3CCN(C)CC3)c(F)cc3c(=O)c(C(=O)O)cn1c23`, in assay [6], the compound was called inactive. The Potency entry in assay [7] was “inactive”.
As to `c1ccc([C@@H]2CN3CCSC3=N2)cc1`, the compound was classed as inactive in [6]. Also, the Potency result in assay [7] is “inactive”.
In the case of `C[C@@H](COc1ccccc1)N(CCCl)Cc1ccccc1`, the Potency in assay [3] was 158 nM (active); in assay [5], 2 µM (active). The outcome in assay [6] was inactive.
As for `C[C@@H](CCc1ccccc1)NC[C@H](O)c1ccc(O)c(C(N)=O)c1`, the Potency in [3] is 3.98 µM (active) and 2 µM (active). For the same compound, the Potency entry in [7] was “inactive”.
As to `O=C(O)CNC(=O)[C@@H](CS)Cc1ccccc1`, the Potency entry in assay [8] and in assay [9] was “inactive” each time. For the same compound, in [6], the compound was classed as inactive.
Regarding `CCCN[C@@H](C)C(=O)Nc1ccccc1C`, the compound was called inactive in [6].
Consider `C[C@@]12CCC(=O)C=C1CC[C@@H]1[C@@H]2[C@H](O)C[C@]2(C)[C@@H]1CC[C@]2(O)C(=O)CO`, for which the Potency entry in assay [10], in [3] and in [5] was “inactive” each time.
`CN1Cc2c(N)cccc2[C@H](c2ccccc2)C1`: the Potency entry in [2] and in assay [7] was “inactive” each time. Moreover, the Potency in assay [3] was 6310 nM (active). Further, in [6], the compound was classed as inactive.
`C[C@@]12CCC(=O)C=C1CC[C@H]1[C@H]3CC[C@](O)(C(=O)CO)[C@]3(C)CC(=O)[C@@H]12`: the Potency result in assay [10], in assay [3] and in assay [5] was “inactive” throughout.
Turning to `CC(=O)OCC1=C(C(=O)O)N2C(=O)[C@@H](NC(=O)Cc3cccs3)[C@@H]2SC1`, the Potency entry in [2], in assay [9] and in [7] was “inactive” throughout. The activation in assay [4] is -3.21% and -0.503%. Further, the compound was classed as inactive in [6]. Moreover, the Potency in assay [11] is 25.1 µM (active).
Take `C[C@@H]1c2cccc(O)c2C(O)=C2C(=O)[C@@]3(O)C(O)=C(C(N)=O)C(=O)[C@@H](N(C)C)[C@@H]3[C@@H](O)[C@@H]21`: in [6], the compound was called inactive. Further, the Potency result in [9] and in assay [7] was “inactive” in each case.
For the compound `C[C@@](N)(Cc1ccc(O)c(O)c1)C(=O)O`, the Potency entry in assay [2], in assay [3] and in [5] was “inactive” throughout. The result in [6] and in assay [12] was inactive.
As for `C[C@H](NCCc1ccc(O)cc1)[C@@H](O)c1ccc(O)cc1`, the Potency entry in [8] is “inactive”. The compound was classed as inactive in assay [6]. For the same compound, the Potency in assay [9] is 12.6 µM (active).
In the case of `C=CCc1ccccc1OC[C@H](O)CNC(C)C`, the figures for the Potency in [3] and in [8] were 6310 nM (active) and 3.16 µM (active), respectively. Besides, the call in [6] was inactive. The Potency entry in assay [7] is “inactive”.
Turning to `CN1C(=O)CC[C@@H]1c1cccnc1`, the Potency entry in assay [10], in [2], in assay [3], in assay [8], in assay [5] and in assay [9] was “inactive” in each case. In addition, the Potency result in assay [7] was “inactive”.
As to `Cc1cccc(C)c1OC[C@H](C)N`, the Potency result in [13] and in assay [7] was “inactive” each time. In assay [8], the Potency is 0.794 µM (active). Besides, the activation in [4] was -2.33% and -23.1%. The outcome in assay [6] was inactive.
`O=C(c1ccccc1)c1ccc2n1CC[C@H]2C(=O)O`: in [6], the result was inactive. Further, the Potency result in assay [7] was “inactive”.

Values taken from PubChem BioAssay (NCATS).
